The supplement of paper PMC12645437, “Orthogonal IMiD-Degron Pairs Induce Selective Protein Degradation in Cells” (ACS Chemical Biology, 2025)
Over roughly 8,300 sequences, “log2 fold change of degron read counts, EGFP-low vs EGFP+ sorted cells (limma voom), compound-induced degradation” has its median near -1.1; the highest 2% begin near 3.2. What follows is part of a selection rich in the highest values, with near analogues and random picks from the rest.

T1: CRBN, Q96SW2
T1 chain: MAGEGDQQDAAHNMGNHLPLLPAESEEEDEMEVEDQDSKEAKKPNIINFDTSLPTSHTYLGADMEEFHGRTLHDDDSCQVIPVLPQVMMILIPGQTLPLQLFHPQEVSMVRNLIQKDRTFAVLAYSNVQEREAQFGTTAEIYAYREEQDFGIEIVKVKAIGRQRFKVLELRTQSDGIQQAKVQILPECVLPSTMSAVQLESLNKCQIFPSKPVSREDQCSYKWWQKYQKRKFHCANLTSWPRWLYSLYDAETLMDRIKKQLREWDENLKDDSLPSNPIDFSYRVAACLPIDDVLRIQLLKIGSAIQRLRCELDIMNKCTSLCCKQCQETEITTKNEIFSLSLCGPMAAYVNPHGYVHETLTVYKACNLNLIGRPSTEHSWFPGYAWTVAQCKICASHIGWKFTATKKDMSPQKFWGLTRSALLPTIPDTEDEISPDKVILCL


Biological target: T1, CRBN, Q96SW2
Assay: log2 fold change of degron read counts, EGFP-low vs EGFP+ sorted cells (limma voom), compound-induced degradation; higher = more compound-induced degradation of the degron-EGFP fusion; degrons are variants of IKZF1/3 zinc finger 2; compound dose not given here
Conditions: Jurkat, 18 h
[1] = compound: compound 19 (5-tert-butyl-thalidomide)
[2] = compound: compound 22 (5-morpholino-thalidomide)
[3] = compound: compound 33 (diphenyl IMiD analogue)
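Note: pooled lentiviral library of zinc finger degron-EGFP fusions in mCherry-positive Jurkat cells, FACS-sorted after compound exposure, with degron abundance counted by next-generation sequencing.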

| Sequence | log2 fold change of degron read counts [1] | log2 fold change of degron read counts [2] | log2 fold change of degron read counts [3] | log2 fold change of degron read counts (compound: thalidomide) |
| --- | --- | --- | --- | --- |
| FCCSVCGHLFTQKGNLLRHIKL [46F_47C_49S_50V_52G_53H_54L_55F_67L_, Q9UKT9] | -2.25 | -2.38 | -2.22 | -2.25 |
| FRCEQCGAGFTQKGNLLRHIKL [46F_47R_49E_50Q_52G_53A_54G_55F_67L_, Q9UKT9] | -0.467 | -1.48 | 0.986 | -0.649 |
| FSCNVCGAEFTQKGNLLRHIKL [46F_47S_49N_50V_52G_53A_54E_55F_67L_, Q9UKT9] | -1.82 | -2 | -0.491 | -1.04 |
| FLCNQCGHTFTQKGNLLRHIKL [46F_47L_49N_50Q_52G_53H_54T_55F_67L_, Q9UKT9] | -2.86 | -3.5 | -3.07 | -2.79 |
| FICSVCGHTFTQKGNLLRHIKL [46F_47I_49S_50V_52G_53H_54T_55F_67L_, Q9UKT9] | -2.11 | -2.3 | -3.14 | -2.67 |
| FFCDICGATFTQKGNLLRHIKL [46F_47F_49D_50I_52G_53A_54T_55F_67L_, Q9UKT9] | 2.91 | 2.77 | 0.337 | -0.566 |
| FMCEVCGASFTQKGNLLRHIKL [46F_47M_49E_50V_52G_53A_54S_55F_67L_, Q9UKT9] | 1.39 | 1.79 | 2.94 | 2.05 |
| FACEVCGASFTQKGNLLRHIKL [46F_47A_49E_50V_52G_53A_54S_55F_67L_, Q9UKT9] | 3.87 | 2.73 | 0.799 | 1.03 |
| FICEVCGASFTQKGNLLRHIKL [46F_47I_49E_50V_52G_53A_54S_55F_67L_, Q9UKT9] | 0.0302 | 2.88 | 2.44 | 2.95 |
| FVCEVCGASFTQKGNLLRHIKL [46F_47V_49E_50V_52G_53A_54S_55F_67L_, Q9UKT9] | 1.21 | 2.91 | 2.54 | 3.54 |
| FQCEVCGADFTQKGNLLRHIKL [46F_47Q_49E_50V_52G_53A_54D_55F_67L_, Q9UKT9] | -0.53 | -0.0138 | 1.04 | 3.09 |
| FQCEVCGASFTQKGNLLRHIKL [46F_47Q_49E_50V_52G_53A_54S_55F_67L_, Q9UKT9] | 2.49 | 2.89 | 2.13 | 3.53 |
| FCCNVCGASFTQKGNLLRHIKL [46F_47C_49N_50V_52G_53A_54S_55F_67L_, Q9UKT9] | 0.743 | 0.454 | 0.99 | 0.32 |
| FHCEVCGASFTQKGNLLRHIKL [46F_47H_49E_50V_52G_53A_54S_55F_67L_, Q9UKT9] | 2.93 | 2.64 | 1.35 | 0.198 |
| FRCEVCGASFTQKGNLLRHIKL [46F_47R_49E_50V_52G_53A_54S_55F_67L_, Q9UKT9] | 2.07 | 1.56 | 2.15 | 2.07 |
| FACNVCGASFTQKGNLLRHIKL [46F_47A_49N_50V_52G_53A_54S_55F_67L_, Q9UKT9] | 1.32 | 0.642 | -0.249 | -1.16 |
| FYCEVCGASFTQKGNLLRHIKL [46F_47Y_49E_50V_52G_53A_54S_55F_67L_, Q9UKT9] | 3.7 | 3.86 | 2.94 | 1.59 |
| FRCEICGRNFTQKGNLLRHIKL [46F_47R_49E_50I_52G_53R_54N_55F_67L_, Q9UKT9] | -2.69 | -2.64 | -1.31 | -0.795 |
